Assay outcomes deposited in PubChem by National Center for Advancing Translational Sciences (NCATS).
Shown are actives, neighbours in structure and some others; about 14% of the full set was active somewhere.
HCV inh = blocks hepatitis C virus; Huh7.5.1 HCVcc-Cre infection, luciferase reporter, 44 h; Potency, µM (top dose mostly 41.8 µM), without a hit: top-dose activity change, negative = inhibition, actives largely listed as inhibitors; 3.4% of 340,000 active; also: potency is read from the fitted curve at half-maximal effect
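Infectious HCV cell culture screen: compound-treated cells (1,000/well, pre-plated 4 h) are infected with HCVcc-Cre at roughly 0.5 moi and grown 44 h. Infection is quantified by luciferase signal after 15 min substrate incubation at room temperature.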
Pf growth 48h = inhibits P. falciparum growth in the first generation, 48 h; 5.9% of 310,000 active; P. falciparum luciferase growth in erythrocytes, 48 h; Potency, µM (doses to about 28.7 µM), for the others: at the highest dose activity change, negative = inhibition, usual class: inhibitors; AID 504832; also: potency is read from the fitted curve at half-maximal effect
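A one-generation exposure of luciferase-tagged malaria parasites in RPMI 1640/Albumax erythrocyte culture, 37 C and 5% CO2. Inhibition is inferred from decreased luminescence after adding detection reagent.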
HCMV antiviral = blocks human cytomegalovirus replication. HFF cells, HCMV-luciferase reporter, 72 h; active compounds read low. activity change, negative = inhibition, % at 57.5 µM. 4.5% of 410,000 active. AID 1259415; in the data active = activity change below about -60%; inconclusive = no clear call, values can overlap the other calls; inactive = above about -39%
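Two-dose cell screen: HFF monolayers treated with compounds and infected with luciferase-expressing HCMV at 1 PFU/cell, 72 h at 37C, then lysed for luciferase measurement.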
Marburg entry inh = blocks Marburg virus binding to or entry into cells | 1.8% of 300,000 active | AID 540276 | Marburg virus pseudotyped entry inhibition, cell reporter | Potency, µM (highest dose often 37.8 µM), for the others: top-dose activity change, negative = inhibition, usual class: inhibitors; calls by dose curve; tested in HEK293 cells; also: potency is read from the fitted curve at half-maximal effect
LASV entry inh = blocks Lassa virus binding to or entry into cells; Lassa virus pseudotype entry inhibition, cell reporter; Potency, µM (doses to about 37.9 µM), for the others: at the highest dose activity change, negative = inhibition, actives largely listed as inhibitors; 1.2% of 300,000 active; AID 540256; calls by dose curve; tested in HEK293 cells; also: potency is read from the fitted curve at half-maximal effect; nearly all actives have a fitted effect of over 50% in size
Pf growth 96h = P. falciparum growth inhibition at 96 hours | Potency, µM (doses to about 28.7 µM), for inactives: top-dose activity change, negative = inhibition, actives largely listed as inhibitors | AID 504834 | 6.9% of 320,000 active | P. falciparum luciferase reporter growth, 96 h; also: potency is read from the fitted curve at half-maximal effect
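Luminescence readout: decreased luciferase signal marks inhibited growth of reporter-expressing P. falciparum in infected red cells (2% hematocrit, 0.05% parasitemia final), exposed to compound two generations (96 h, 37 C, 5% CO2).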
* marks the source's active call; other numbers are inactive results; ? = inconclusive; . = no result shown; ! = a repeat was not active; [ ] = dose if it differs, or a comment. Unless noted, calls follow the shape of the dose curve; as a rule, active = well fitted inhibition curve with a large enough effect; inconclusive = small, poorly fitted or top-dose-only effect, or another doubt; inactive = no such curve, though single readings can be large or run the other way. % is scaled to controls: 0 for no effect and ±100 for the full control effect.

SMILES	HCV inh	Pf growth 48h	HCMV antiviral	Marburg entry inh	LASV entry inh	Pf growth 96h
Cc1ccc(-c2onc(C)c2C)cc1S(=O)(=O)N1CCc2ccccc21	.	.	?	.	-10.5%[46.1 µM]	.
COc1ccccc1CN(C)C(=O)c1cc(C)nc2ccccc12	1.3%	0.0%	-14.9	11.2µM*	-1.0%[46.1 µM]	?
O=C(Nc1cccc(-c2nc3cc(Cl)ccc3o2)c1)c1ccc(F)cc1	.	.	15.1	.	1.8%[46.1 µM]	.
CC1CCCCN1Cc1nc2c(c(=O)n(C)c(=O)n2C)n1Cc1ccc(Br)cc1 (stereo unspecified)	.	.	-3.9	17.2%[46.1 µM]	13.7%[46.1 µM]	.
COc1ccccc1-c1nnc2n1N=C(C)CS2	12.7%	?	-1.5	2.0%	4.1%	?
COc1nc(-c2ccc(C)cc2)ccc1-c1noc(-c2ccccc2Br)n1	.	.	-1.9	3.5%[46.1 µM]	?	.
Cc1sc2nc(-c3cccnc3)nc(Cl)c2c1-c1ccccc1	?	8.28µM*	3.1	7.9%	7.2%	?
COc1ccc(C2C(=O)N(C3CCC(C)CC3)CC(=O)N2C2CCCC2)cc1OC (stereo unspecified)	.	.	?	.	25.0%[46.1 µM]	.
O=[N+]([O-])c1cc2no[n+]([O-])c2cc1N1CCCCC1	?	.	-62.5*	2.5%	-17.2%	.
CCOC(=O)N1CCN(Cc2c(NC(=O)c3ccco3)sc(C)c2C)CC1	-24.0%	7.8%	11.5	-2.6%[46.1 µM]	-18.0%	?
C[C@H]1CN([C@@H](C)CO)C(=O)CCCn2nncc2CO[C@H]1CN(C)C(=O)Nc1cccc2ccccc12	.	.	-28.4	.	.	.
N#C/C(=C/c1ccccc1[N+](=O)[O-])c1nnc2n1CCCCC2	-12.9%	-0.5%	-60.3*	17.2%	2.6%	2.2%
CC1(c2nnnn2Cc2ccccc2)CCC(=O)N1Cc1ccco1 (stereo unspecified)	.	.	11.2	.	.	.
O=C(NCc1ccc(F)c(F)c1)C1CCC(=O)N(CC2CCCCC2)C1 (stereo unspecified)	.	0.4%	?	0.2%	19.5%	13.1µM*
Cc1ccc(-c2cn(CCN)c(-c3ccc(Cl)nc3)n2)cc1	0.9%	10.4µM*	-7.6	.	.	-5.0%
CCOC(=O)c1c(C)n(-c2ccccc2)c2ccc(OC(=O)c3ccccc3NC(=O)C(C)(C)C)cc12	.	.	-93.5*	.	2.5%[46.1 µM]	.
CCCn1c(=O)c2c(nc3n2CCCN3CCc2ccccc2)n(C)c1=O	-25.1%	?	-62.3*	?	-23.5%	?
CN(Cc1ccccc1)C(=O)CCNS(=O)(=O)c1ccc2c(c1)oc(=O)n2C	-0.5%	-11.9%	29.1	13.4%	-9.6%	?
CS(=O)(=O)c1ccc(Cl)c(NC(=O)COC(=O)CNC(=O)c2ccc3ccccc3c2)c1	-2.6%[8.37 µM]	8.0%	-1.3	26.4%	17.2%	3.1%
COC(=O)CCn1nnc(-c2cccs2)n1	2.9%	8.3%	-11.0	5.9%	8.0%	23.6%
CCn1cnc2c1c(=O)n(CC(=O)NN)c(=O)n2Cc1ccccc1	19.7%	.	-11.9	.	.	?
COc1ccc(NC(=O)C2CCCN(c3ncnc4onc(C)c34)C2)cc1OC (stereo unspecified)	.	.	-13.6	.	7.2%[46.1 µM]	.
COc1ccc2c(c1)CC/C(=C/c1ccncc1)C2=O	?	-12.0%	.	?	21.5%	259.4%
O=C(CCNC(=O)C1CCN(S(=O)(=O)c2ccccc2)CC1)Nc1cccc(C(F)(F)F)c1	-8.0%	-0.4%	-15.9	.	.	-29.6%
COc1ccc(-c2nsc(NC(=O)C(C)Oc3ccc(Cl)c(C)c3)n2)cc1 (stereo unspecified)	.	.	-64.7*	0.6%[46.1 µM]	6.7%[46.1 µM]	.
SMILES	HCV inh	Pf growth 48h	HCMV antiviral	Marburg entry inh	LASV entry inh	Pf growth 96h
CC(=O)N1CCN(S(=O)(=O)c2cccc(C(=O)Nc3ccc(C)cn3)c2)CC1	?	17.0%	-34.9	16.4%	-13.3%	14.0%
Cc1cc(C)nc(/N=C(\N)Nc2ccc(OCCC(C)C)cc2)n1	10µM*	10.4µM*	?	?	-19.2%	?
Cc1cc(NC(=O)CN2C(=O)c3cccnc3Sc3ccccc32)ccc1Br	.	.	54.8	.	?	.
COc1cccc(/C=N/NC(=O)c2c(C)nc3ccc(Br)cn23)c1O	4.47µM*	11.7µM*	.	1.83µM*	5.17µM*	0.5%
Cc1cccc(N(CC(=O)NCc2ccccc2)C(=O)Cn2nnc(-c3ccc(C)o3)n2)c1	-24.7%	?	21.4	?	1.5%	?
CCCN(CCC)CCc1ccc(O)c(O)c1	.	.	.	1µM*!	23.6%	.
O=C(Nc1ccc(Oc2ccc3nc(NC(=O)c4ccccc4)[nH]c3c2)cc1)Nc1cc(C(F)(F)F)ccc1F	.	.	.	.	6.28µM*	.
Cc1ccc(C)c(CN2CCCN(Cc3ccccc3C)S2(=O)=O)c1	.	.	?	.	-3.3%[46.1 µM]	.
COc1ccc(NC(=O)CN(C)C(=O)CN2C(=O)C3CCCCC3C2=O)cc1 (stereo unspecified)	0.4%	21.1%	-5.1	14.6%	8.8%	19.6%
COCCN1CCN(c2nc(C(=O)Nc3ccc(F)c(Cl)c3)cs2)C1=O	.	.	-17.8	.	.	.
C=C1CCC2C(C)(C)[C@@H](O)CC[C@@]2(C)[C@@H]1COc1ccc2ccc(=O)oc2c1 (stereo partly specified)	?	11.7µM*	-23.4	.	.	5.22µM*
COc1ccc(NC(=O)Cn2c(=O)n(CCC(=O)NCc3ccccc3OC)c(=O)c3ccccc32)cc1Cl	.	.	7.4	10.2%[46.1 µM]	-4.8%[46.1 µM]	.
CCNC(=O)c1c(NC(=O)c2nc(S(=O)(=O)CC)ncc2Cl)sc2c1CCCC2	.	.	-101.2*	1.7%[46.1 µM]	7.94µM*	.
Cc1ccc(-c2nnc3c4ccccc4c(C)nn23)cc1S(=O)(=O)N1CCN(CCO)CC1	1.5%	0.415µM*	45.3	-21.2%	13.2%	?
COc1ccc(C2c3c(-c4cc(Cl)c(C)cc4O)n[nH]c3C(=O)N2Cc2cccnc2)cc1OC (stereo unspecified)	-6.7%	3.29µM*	-18.5	14.6%	?	-9.6%
CCOC(=O)c1cc(S(=O)(=O)N2CCN(c3ccccc3)CC2)[nH]n1	.	.	3.9	.	24.9%[46.1 µM]	.
CCOc1ccc(N(Cc2ccc(OC)c(OC)c2)C(=O)c2ccco2)cc1	-23.7%	11.7µM*	-10.2	.	.	15.0%
